Activity calls are given as the source filed them. The call rests on the fitted dose curve; in most records, active means well fitted curve in the direction sought with a large enough effect; inconclusive means small, poorly fitted or top-dose-only effect, or another doubt; inactive means no such curve, though single readings can be large or run the other way.

The test is described as follows: qHTS screen for inhibitors of ELG1-dependent DNA repair in human embryonic kidney (HEK293T) cells expressing luciferase-tagged ELG1: 5FU Viability Assay for probe SAR. As to conditions: HEK293T ELG1-luc, CellTiter-Glo viability, 16 h; series mostly up to 46.1 µM. From the text: Cancer cells divide rapidly compared to normal cells in the body. During cell division, cancer cells need to duplicate their genome by DNA replication. The failure of genome duplication leads to cancer cells' death. Therefore, inhibitors of DNA replication could specifically kill cancer cells. Based on this concept, many chemotherapeutic agents were developed and have been used to treat cancer patients. However, there are a limited number of agents available in the clinical setting, and some of those that do exist have low efficacy and severe side effects. Therefore, if we can find the compounds that effectively block DNA replication either by directly damaging DNA or by inhibiting other cellular mechanisms, the options for cancer treatment will be broadened. With this in mind, we developed a quantitative high-throughput ELG1-luciferase reporter gene assay. Small molecules that specifically block ELG1 function in response to DNA damage can be identified by monitoring the suppression of luciferase activity. Since ELG1 defines a pathway for repairing DNA damage, agents blocking ELG1 function can be used to sensitize cancer cells to chemotherapeutic agents whose mechanism of action involves the induction of DNA damage. Cytotoxicity of the active compounds in the ELG1 qHTS assay (AID 493107) was assessed using the CellTiter-Glo Luminescent Cell Viability Assay kit (Promega, USA). CellTiter-Glo measures the intracellular ATP present in metabolically active cells using Ultra-Glo as the luciferase to detect ATP levels. In brief, the luciferase in the buffer catalyzes the oxidation of luciferin to oxyluciferin and light which is dependent on ATP. […] DMSO and wells with media alone were used as positive and negative controls, respectively. Inactivity to this assay is the desirable outcome. NIH Molecular Libraries Probe Production Network [MLPCN] NIH Chemical Genomics Center [NCGC] MLPCN Grant: R03 MH092164 Assay Provider: Kyungjae Myung, NHGRI, NIH
ELG1-luc HEK293T cells will be seeded in 1536-well plates at a density of 2,000 cells/well. Approximately 5 hours after plating, compounds will be added to the plate by pin tool transfer and 5-fluorouridine will be added by FRD dispenser (final concentration of 5-fluorouridine =10 µM). 16 hours following the addition of the compounds, cell viability will be measured using CellTiter Glo.
A general note: Quantitative high-throughput screening tests each substance at several concentrations.
On to `Fc1ccc(-c2nc(-c3ccncc3)nc3ccccc23)cc1F`, for which the result was inactive.

As for `CN1CCN(c2ccc(Nc3nc(-c4ccncc4)nc4ccccc34)cc2F)CC1`, the call was inactive.

With `Fc1cc(Nc2nc(-c3ccncc3)nc3ccccc23)ccc1-c1ccc(F)c(F)c1F`, the compound was classed as inactive.

As to `Fc1cc(Nc2nc(-c3ccncc3)nc3ccccc23)ccc1N1CCCCC1`, the compound was called inactive.

Turning to `COc1ccc(-n2c(C)c(C(C)=O)c3cc(O)ccc32)cc1`, the call was inactive.

Turning to `Fc1cc(Nc2nc(-c3ccncc3)nc3ccccc23)ccc1-c1cccc(C(F)(F)F)c1`, the result was inactive.

In the case of `COc1cc(-c2nc(Nc3ccc(F)c(F)c3)c3ccccc3n2)c(F)cn1`, the result was inactive.

Take `COc1ccc(-n2c(C)c(C(C)=O)c3ccccc32)cc1`: the result was inactive.

For the compound `Fc1cc(Nc2nc(-c3ccncc3)nc3ccccc23)ccc1-c1ccncc1`, the compound was called inactive.

In the case of `Fc1cc(Nc2nc(-c3ccncc3)nc3ccccc23)ccc1-n1cncn1`, the compound was called inactive.

Regarding `Fc1cc(Nc2nc(-c3ccncc3)nc3ccccc23)ccc1N1CCNCC1`, the call was inactive.

As to `Fc1cc(Nc2nc(-c3ccncc3)nc3ccccc23)ccc1C(F)(F)F`, the call was inactive.

As for `O=c1cc(-c2nc(Nc3ccc(F)c(F)c3)c3ccccc3n2)cc[nH]1`, the compound was classed as inactive.

Regarding `COc1cc(-c2nc(Nc3ccc(F)c(F)c3)c3ccccc3n2)cc(OC)n1`, the outcome was inactive.

Turning to `COc1cc(Nc2nc(-c3ccncc3)nc3ccccc23)ccc1NS(C)(=O)=O`, the outcome was inactive.

Turning to `Fc1ccc(Nc2nc(-c3ccnc(N4CCCCC4)c3)nc3ccccc23)cc1F`, the result was inactive.

Consider `COc1cc(Nc2nc(-c3ccncc3)nc3ccccc23)ccc1F`, for which the call was inactive.

As for `c1ccc2c(Nc3ccn[nH]3)nc(-c3ccncc3)nc2c1`, the result was inactive.

As to `Fc1cc(Nc2nc(-c3ccncc3)nc3ccccc23)ccc1-c1cncnc1`, the call was inactive.

For `Fc1ccccc1-c1ccc(Nc2nc(-c3ccncc3)nc3ccccc23)cc1F`, the compound was called inactive.

`CCOC(=O)c1ccc2c(c1)c(C(C)=O)c(C)n2-c1ccc(OC)cc1`: the compound was classed as inactive.

For the compound `COc1nccc(-c2nc(Nc3ccc(F)c(F)c3)c3ccccc3n2)c1OC`, the compound was classed as inactive.

Regarding `Fc1ccc(-c2ccc(Nc3nc(-c4ccncc4)nc4ccccc34)cc2F)cc1`, the compound was classed as inactive.

These data come from PubChem BioAssay AID686921 (National Center for Advancing Translational Sciences (NCATS), 2013).
